{"source": "PubChem BioAssay AID2284362", "about": "(EPA ToxCast)", "note": "Inconclusive results are not listed. The source made the active and inactive calls. How the source made its calls: active means hit-call score of the fitted dose curve at least 0.9, where 1 is the maximum; inconclusive means response in the unintended direction; inactive means score below 0.9."}
{"experiment": "CCTE_Mundy_HCI_iCellGABA_NOG_NeuriteCount: CCTE's Neurite Outgrowth Assay in iCellGABA cells for Neurite Count, Mundy Lab", "procedure": "CCTE_Mundy_HCI_iCellGABA_NOG is a multiplexed, cell-based-readout assay that uses iCell GABANeurons from FUJIFILM Cellular Dynamics, Inc. (FCDI), human GABAergic enriched neurons derived from induced pluripotent stem (iPS) cells, with measurements taken at 50.33 hours after chemical dosing in a microplate: 96-well plate.CCTE_Mundy_HCI_iCellGABA_NOG_NeuriteCount is one of four components of the CCTE_Mundy_HCI_iCellGABA_NOG assay. It measures neurite outgrowth related to number of neurites using High Content Imaging of fluorescently labelled markers.Data from the assay component CCTE_Mundy_HCI_iCellGABA_NOG_NeuriteCount was analyzed at the endpoint CCTE_Mundy_HCI_iCellGABA_NOG_NeuriteCount in the positive analysis fitting direction relative to DMSO as the negative control and baseline of activity. Using a type of morphology reporter, loss-of-signal activity can be used to understand developmental effects.\nExposure starts 2 hours post-plating by adding 10 ul of the working solution to 90 ul of media in the wells for a 1/10 dilution. Forty-eight hours after chemical treatment cells are fixed by direct addition of 100 ul of warm (37C) Dulbecco's phosphate buffered saline (DPBS) fixative solution containing 8% paraformaldehyde, 8% sucrose, and 0.1% of 3 mg/ml Hoechst 33342 into each well. Primary antibodies are prepared by dilution in Immunocytochemical Staining Buffer (ISB), 10X Dulbecco's PBS, 0.1% Saponin, 5% Bovine Serum Albumin, 0.5% NaN3 (Sodium Azide) and betaIII-tubulin (rabbit anti-betaIII-tubulin, 1:800) followed by Alexa Fluor-488 secondary (1:500) to label neuronal cell bodies and neurites. A Cellomics ArrayScan VTi HCS Reader is used for automated image acquisition and analysis of neurite outgrowth."}
{"smiles": "CCOC(=O)CC(SP(=S)(OC)OC)C(=O)OCC", "note": "(centres undefined)", "AC50": "74.1 µM (active)"}
{"smiles": "COP(=S)(OC)SCN1C(=O)c2ccccc2C1=O", "AC50": "74.2 µM (active)"}
{"smiles": "COP(=O)(OC)OC=C(Cl)Cl", "outcome": "inactive"}
{"smiles": "CCOP(=S)(OCC)Oc1nc(Cl)c(Cl)cc1Cl", "AC50": "30.1 µM (active)"}
{"smiles": "CCOP(=S)(OCC)Oc1ccc2c(C)c(Cl)c(=O)oc2c1", "AC50": "71.2 µM (active)"}
{"smiles": "CCOP(=S)(Oc1cnc(C(C)(C)C)nc1)OC(C)C", "note": "(centres undefined)", "outcome": "inactive"}
{"smiles": "CNC(=O)CSP(=O)(OC)OC", "outcome": "inactive"}
{"smiles": "COP(=O)(NC(C)=O)SC", "note": "(centres undefined)", "outcome": "inactive"}
{"smiles": "CCOP(=S)(OCC)OC(Cl)C(Cl)(Cl)Cl", "note": "(centres undefined)", "AC50": "29.7 µM (active)"}
{"smiles": "CCN(CC)c1nc(C)cc(OP(=S)(OC)OC)n1", "AC50": "89.1 µM (active)"}
{"smiles": "CCOP(=S)(OCC)Oc1cc(C)nc(C(C)C)n1", "AC50": "76.5 µM (active)"}
{"smiles": "CCOP(=S)(OCC)SCSC(C)(C)C", "AC50": "81.4 µM (active)"}
{"smiles": "CCCSP(=O)(OCC)Oc1ccc(Br)cc1Cl", "note": "(centres undefined)", "outcome": "inactive"}
{"smiles": "COP(=O)(OC)O/C(=C\\Cl)c1cc(Cl)c(Cl)cc1Cl", "AC50": "66.5 µM (active)"}
{"smiles": "CCOP(=O)(OCC)Oc1nc(Cl)c(Cl)cc1Cl", "outcome": "inactive"}
{"smiles": "COP(=O)(OC)OC(Br)C(Cl)(Cl)Br", "note": "(centres undefined)", "AC50": "16.1 µM (active)"}
{"smiles": "CCOP(=O)(SC(C)CC)N1CCSC1=O", "note": "(centres undefined)", "outcome": "inactive"}
{"smiles": "COP(N)(=O)SC", "note": "(centres undefined)", "outcome": "inactive"}
{"smiles": "CNC(=O)CSP(=S)(OC)OC", "outcome": "inactive"}
{"smiles": "CCOP(=S)(OCC)SCSCC", "outcome": "inactive"}
{"smiles": "CCCCSP(=O)(SCCCC)SCCCC", "AC50": "65.2 µM (active)"}
{"smiles": "COP(=O)(OC)C(O)C(Cl)(Cl)Cl", "note": "(centres undefined)", "outcome": "inactive"}
{"smiles": "COP(=O)(OC)O/C(C)=C/C(=O)N(C)C", "outcome": "inactive"}
{"smiles": "CCOC(=O)CC(SP(=O)(OC)OC)C(=O)OCC", "note": "(centres undefined)", "outcome": "inactive"}
